# Source: the supplement of paper PMC10646978
# ± gives the standard deviation.
# Assays:
# Conditions in all cases: modulator concentration 10 µM
# [1] = test system: RAW-Dual (murine macrophage reporter line); experiment: NF-kB reporter (SEAP) activity fold change vs agonist alone; higher = enhanced NF-kB activity
# Procedure, shortened: (§1)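 RAW-Dual murine macrophage reporter cells were seeded at 50 000 per well in 384-well plates and pre-incubated 1 hour at 37 °C with compound pin-transferred to 10 μM final. After 1 hour, a PRR agonist was added and cells incubated overnight. Supernatant NF-κB (SEAP, QUANTI-Blue, 620 nm absorbance) and IRF (Lucia luciferase, QUANTI-Luc, luminescence) signals were divided by the mean agonist-only control on the same plate to give fold change. Two replicate plates were averaged, with errors by propagation.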
# [2] = test system: RAW-Dual (murine macrophage reporter line); experiment: IRF reporter (Lucia luciferase) activity fold change vs agonist alone; higher = enhanced IRF activity
# Procedure, shortened: as §1
# [3] = test system: RAW-Dual (murine macrophage reporter line); experiment: viability score (confluency relative to resting cells, overnight) (fraction); higher = more viable, active = viable (0.7 or more)
# Procedure, shortened: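 Confluency was the readout: RAW-Dual macrophages were imaged with IncuCyte after an overnight exposure to compound at 10 μM final. IncuCyte software produced two masks over all imaged wells. The viability score expresses confluency against resting cells, and both masks had to exceed 70% of resting cells for a compound to meet the cutoff.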
# [4] = agonist: CpG ODN 1826 0.5 ug/mL
Compound,"NF-kB reporter [1, 4]",NF-kB reporter ([1]; agonist: LPS 0.1 ug/mL),NF-kB reporter ([1]; agonist: MPLA […]),IRF reporter ([2]; agonist: 3'3'-cGAMP 10 ug/mL),IRF reporter ([2]; agonist: LPS 0.1 ug/mL),IRF reporter ([2]; agonist: MPLA […]),viability score [3]
Cc1ccc(OCC(=O)NN=Cc2cc(Br)cc(Br)c2O)c([N+](=O)[O-])c1,0.928 ± 0.071,0.908 ± 0.11,1.08 ± 0.17,1.01 ± 0.073,1.33 ± 0.26,1.47 ± 0.33,1.02 (active)
Clc1cccc(OCCCOc2cccc3cccnc23)c1,0.586 ± 0.046,1.13 ± 0.091,1.53 ± 0.17,0.948 ± 0.11,1.18 ± 0.083,2.83 ± 0.56,0.818 (active)
COc1cccc(N2CC(C(=O)NC3CCN(c4nccn5c(C)nnc45)CC3)CC2=O)c1 (stereo unspecified),1.03 ± 0.051,1.06 ± 0.092,0.955 ± 0.088,0.968 ± 0.049,1.17 ± 0.073,1.08 ± 0.11,1.01 (active)
O=C(c1ccc(Cl)cc1)c1ccc(N2CCCCC2)c([N+](=O)[O-])c1,1 ± 0.17,1.11 ± 0.15,1.01 ± 0.097,0.957 ± 0.064,1.27 ± 0.27,1.33 ± 0.27,0.998 (active)
COc1cc(C(=O)O)ccc1NC(=O)[C@@H]1N[C@@H](CC(C)(C)C)[C@](C#N)(c2ccc(Cl)cc2F)[C@H]1c1cccc(Cl)c1F,0.35 ± 0.03,0.513 ± 0.052,0.679 ± 0.058,0.608 ± 0.053,1.02 ± 0.21,0.952 ± 0.34,0.122 (inactive)
CNC(=O)c1ccc(Nc2ncc(C(F)(F)F)c(NCc3nccnc3N(C)S(C)(=O)=O)n2)cc1,1.25 ± 0.37,0.169 ± 0.013,2.19 ± 0.34,0.0196 ± 0.0024,0.0319 ± 0.0037,0.0361 ± 0.006,0.749 (active)
CCc1ccc(NC(=O)CSc2nc3c([nH]c4ccccc43)c(=O)n2C)cc1,0.809 ± 0.053,0.745 ± 0.06,0.776 ± 0.061,1 ± 0.08,1.13 ± 0.14,1.07 ± 0.18,0.483 (inactive)
Cc1cc(OCc2nc(-c3ccc(Cl)cc3Cl)no2)ccc1Br,1.03 ± 0.17,0.988 ± 0.12,1.63 ± 0.8,0.984 ± 0.039,1.15 ± 0.13,1.15 ± 0.21,1.01 (active)
CCOc1cc2ncc(C#N)c(Nc3ccc(OCc4ccccn4)c(Cl)c3)c2cc1NC(=O)/C=C/CN(C)C,0.161 ± 0.007,0.781 ± 0.075,0.907 ± 0.092,0.694 ± 0.032,1.46 ± 0.26,1.56 ± 0.57,0.977 (active)
CCNC(=O)c1ccc(CN2CCc3ccccc3C2)cc1,1.12 ± 0.09,1.13 ± 0.074,0.958 ± 0.059,0.905 ± 0.039,1.37 ± 0.29,1.04 ± 0.075,1.01 (active)
CN1CCC(=C2c3ccccc3CCn3c(C=O)cnc32)CC1,0.766 ± 0.11,1.24 ± 0.12,0.971 ± 0.1,0.875 ± 0.04,1.1 ± 0.14,0.943 ± 0.29,1 (active)
Br.NC(=O)C(c1ccccc1)(c1ccccc1)[C@@H]1CCN(CCc2ccc3c(c2)CCO3)C1,0.471 ± 0.18,1.25 ± 0.27,1.53 ± 0.37,0.485 ± 0.015,1.15 ± 0.41,1.41 ± 0.22,0.975 (active)
CCCC(=O)OCOC(=O)C1=C(C)NC(C)=C(C(=O)OC)C1c1cccc(Cl)c1Cl (stereo unspecified),0.752 ± 0.068,0.888 ± 0.064,1.07 ± 0.11,0.995 ± 0.048,1.18 ± 0.14,1.16 ± 0.16,1 (active)
